Structures can show the parent of a compound that is named as a salt.
Tested on: thyroid hormone receptor (endogenous TRα and TRβ)
Design: species or system GH3-TRE-Luc (rat pituitary); GH3-TRE-Luc luciferase reporter, antagonist mode against 1 nM T3, loss of signal, qHTS
Conditions: read-out: Average AC50 (uM) GH3-TRE-Antag, antagonist mode, 1 nM T3, no GH3 cytotoxicity hit

Structure (SMILES)	AC50 [µM]
CCN(CC)CCO[C@H]1CC[C@@]2(C)C(=CC[C@@H]3[C@@H]2CC[C@]2(C)C(=O)CC[C@@H]32)C1 [3beta-(2-Diethylaminoethoxy)androst-5-en-17-one hydrochloride]	22.5
CCCCOc1cc(C(=O)OCCN(CC)CC)ccc1N [Benoxinate hydrochloride]	11.8
CCCC(=O)N1CCCN(c2nc(N)c3cc(OC)c(OC)cc3n2)CC1 [Bunazosin hydrochloride]	47.9
CC(C)[C@H](C(=O)O[C@H](C#N)c1cccc(Oc2ccccc2)c1)c1ccc(Cl)cc1 [Esfenvalerate]	48
CC(=O)[C@H]1[C@H](C#N)C[C@H]2[C@@H]3CC=C4C[C@@H](O)CC[C@]4(C)[C@H]3CC[C@@]21C [Pregnenolone carbonitrile]	13.1
Nc1nc(N)c2nc(CNc3ccc(C(=O)N[C@@H](CCC(=O)O)C(=O)O)cc3)cnc2n1 [4-Aminofolic acid]	25.2
O=C(O)COc1cc(Cl)c(Cl)cc1Cl [2,4,5-Trichlorophenoxyacetic acid]	70.6
Cc1nc2ccc(CN(C)c3ccc(C(=O)N[C@@H](CCC(=O)O)C(=O)O)s3)cc2c(=O)[nH]1 [Raltitrexed]	0.18
CC(=O)CC/C=C(\C)CC/C=C(\C)CC/C=C(\C)CCC=C(C)C [Teprenone]	33.9
C[C@]12C[C@H](O)[C@H]3[C@@H](CCC4=CC(=O)CC[C@@]43C)[C@@H]1CC[C@@H]2C(=O)CO [Corticosterone]	> 50
CCCCN(CCCC)CCC(O)c1cc2c(Cl)cc(Cl)cc2c2cc(C(F)(F)F)ccc12 (stereo not shown) [Halofantrine hydrochloride]	15.6
CCCN(CC)CC1COC2(CCC(C(C)(C)C)CC2)O1 (stereo not shown) [Spiroxamine]	66.6
CCN(CC)CCNC(=O)c1cc(Br)c(N)cc1OC [Bromopride]	38.6
CCN(Cc1cccc(S(=O)(=O)O)c1)c1ccc(C(=C2C=CC(=[N+](CC)Cc3cccc(S(=O)(=O)[O-])c3)C=C2)c2ccccc2)cc1 [FD&C Green No. 1]	66.2
O=C(O)C(F)(F)C(F)(F)C(F)(F)C(F)(F)C(F)(F)C(F)(F)C(F)(F)C(F)(F)F [Perfluorononanoic acid]	71.7
[H]/N=C(\N/C(=N/[H])Nc1ccc(Cl)cc1)NC(C)C [Proguanil hydrochloride]	2.32
O=C(O)Cn1c(C(=O)Nc2nc(-c3ccccc3Cl)cs2)cc2ccccc21 [Lintitript]	> 50
CC(=O)c1c(C)cc(C(C)(C)C)cc1C [4'-tert-Butyl-2',6'-dimethylacetophenone]	48.7
OC[C@H]1O[C@@H](n2cnc3c(=S)nc[nH]c32)[C@H](O)[C@@H]1O [Thioinosine]	21.8

Structure (SMILES)	AC50 [µM]
N=c1c[n+](N2CCOCC2)[n-]o1 [3-Morpholinosydnonimine hydrochloride]	52.1
COc1ccc(O)cc1 [4-Methoxyphenol]	> 50
OC1CCCCCCCCCCC1 [Cyclododecanol]	47.7
C[C@]12CC[C@H](O)CC1=CC[C@@H]1[C@@H]2CC[C@]2(C)C(=O)CC[C@@H]12 [Dehydroepiandrosterone]	> 50
CC(C)c1cccc(C(C)C)c1O [Propofol]	> 50
Brc1cc(-c2ccc(Br)c(Br)c2Br)cc(Br)c1Br [Polybrominated biphenyls (PBB)]	51.8
COc1cc(CNC(=O)CCCC/C=C/C(C)C)ccc1O [Capsaicin]	34.4
C[C@H](CN1CCCC1)C(=O)c1ccc(C(F)(F)F)cc1 [Lanperisone hydrochloride]	31.4
CN(C)C(=O)Nc1ccc(Oc2ccc(Cl)cc2)cc1 [Chloroxuron]	64.2
CC(C)c1ccc2oc3nc(N)c(C(=O)O)cc3c(=O)c2c1 [Amlenanox]	32.7
O=C(Nc1ccc(/C=C/c2ccc(NC(=O)c3cc(S(=O)(=O)O)c4cccnc4c3O)cc2S(=O)(=O)O)c(S(=O)(=O)O)c1)c1cc(S(=O)(=O)O)c2cccnc2c1O [Ubistatin A]	27.4
Cc1ccc(C(C)c2ccc(C)c(C)c2)cc1C [1,1-Bis(3,4-dimethylphenyl)ethane]	70.8
CCCCOc1ccc(OCCCN2CCOCC2)cc1 [Pramoxine hydrochloride]	12.8
COC(=O)N[C@H](C(=O)N[C@@H](Cc1ccccc1)[C@@H](O)CN(Cc1ccc(-c2ccccn2)cc1)NC(=O)[C@@H](NC(=O)OC)C(C)(C)C)C(C)(C)C [Atazanavir]	19.5
Nc1ccc(C(=O)Oc2ccccc2)c(O)c1 [Phenyl 4-aminosalicylate]	49.5
NC(=S)NC(N)=S [2,4-Dithiobiuret]	45
CCCCCCOc1ccccc1C(N)=O [Exalamide]	30.7
CCCCCCCCc1ccc(S(=O)(=O)O)cc1 [Sodium 4-octylbenzenesulfonate]	53

Reference: paper PMC6792352, “Limited Chemical Structural Diversity Found to Modulate Thyroid Hormone Receptor in the Tox21 Chemical Library” (Environmental Health Perspectives, 2019)
